Results filed as inconclusive are left out. The source made the active and inactive calls. Rule for the calls: active = hit-call score of the fitted dose curve at least 0.9, where 1 is the maximum; inconclusive = response in the unintended direction; inactive = score below 0.9.

Assay [1] has as its target Estrogen receptor beta (Homo sapiens) (UniProt Q92731). The assay is described as follows: OT_ER_ERbERb_0480: Odyssey Thera (OT) 8-hour HEK293T Protein-Complementation Assay for Estrogen Receptor-beta/-beta Homodimer (AID 2283357).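 Note: active means signal gain over DMSO baseline.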 The gist of the method:
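ER-beta LBD homodimer PCA stably expressed in HEK293T; 8 h compound exposure, then formaldehyde fixation and Draq5 staining. Gain in nuclear/cytoplasmic fluorescence intensity versus DMSO vehicle, read on laser scanning cytometer.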

Assay [2] addresses Nuclear receptor subfamily 1 group I member 2 (Homo sapiens) (UniProt O75469). The assay is described as follows: NVS_NR_hPXR: NovaScreen (NVS) Nuclear Receptor Binding Assay for human Pregnane X Receptor (PXR) (AID 2283365).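 Note: a drop in FRET signal versus DMSO baseline means the compound binds.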 The gist of the method: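 Human PXR binding measured by TR-FRET in a cell-free format, 2 h exposure. Single-concentration duplicates at 25 uM preceded concentration-response retests of actives; endpoint fitted positively relative to DMSO, loss of signal indicating binding.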

In assay [3] the target is Peroxisome proliferator-activated receptor gamma (Homo sapiens) (UniProt P37231). The assay is described as follows: NVS_NR_hPPARg: NovaScreen (NVS) Nuclear Receptor Binding Assay for human Peroxisome Proliferator-activated Receptor gamma (PPARg) (AID 2283370). An outline of the steps:
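Fluorescence polarization readout of ligand binding to extracted human PPARg, measured at 2 h. Duplicate single-point screen at 25 uM, then concentration-series retesting; activity defined as signal loss versus DMSO.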

The target in assay [4] is mouse Estrogen Receptor alpha (Era), Esr1 (gene 13982) (UniProt P19785). The assay is described as follows: NVS_NR_mERa: NovaScreen (NVS) Nuclear Receptor Binding Assay for mouse Estrogen Receptor alpha (Era) (AID 2283378).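 Note: hit means loss of bound radioligand signal relative to DMSO.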 The gist of the method: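 Filter radiodetection of radioligand displacement from extracted receptor protein, measured 18 h post-dose. Single 25 uM concentration in duplicate initially, with concentration-series follow-up. Binding loss fitted relative to DMSO.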
Sequence of mouse Estrogen Receptor alpha (Era), Esr1 (gene 13982) (P19785 whole entry, looked up): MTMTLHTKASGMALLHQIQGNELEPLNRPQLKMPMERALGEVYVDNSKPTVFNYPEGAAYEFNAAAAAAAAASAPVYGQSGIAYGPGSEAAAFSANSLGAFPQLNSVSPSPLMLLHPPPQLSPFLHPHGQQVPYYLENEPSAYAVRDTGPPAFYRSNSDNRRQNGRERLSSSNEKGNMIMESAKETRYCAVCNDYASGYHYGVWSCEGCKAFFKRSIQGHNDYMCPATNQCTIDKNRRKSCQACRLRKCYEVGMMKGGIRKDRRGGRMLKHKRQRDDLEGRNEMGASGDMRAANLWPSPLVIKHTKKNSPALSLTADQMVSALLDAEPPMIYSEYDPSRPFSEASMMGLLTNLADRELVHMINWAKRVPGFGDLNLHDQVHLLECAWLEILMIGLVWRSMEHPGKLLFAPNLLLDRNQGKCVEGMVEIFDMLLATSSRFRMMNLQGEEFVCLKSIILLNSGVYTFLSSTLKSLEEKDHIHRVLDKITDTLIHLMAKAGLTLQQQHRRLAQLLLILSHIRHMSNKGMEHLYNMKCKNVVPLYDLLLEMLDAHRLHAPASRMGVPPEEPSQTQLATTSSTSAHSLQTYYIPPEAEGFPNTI

Assay [5] concerns the target human Peroxisome Proliferator-activated Receptor alpha (PPARa), PPARA (gene 5465) (UniProt Q07869). The assay is described as follows: NVS_NR_hPPARa: NovaScreen (NVS) Nuclear Receptor Binding Assay for human Peroxisome Proliferator-activated Receptor alpha (PPARa) (AID 2283359).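 Note: activity means loss of TR-FRET signal versus DMSO baseline.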 The gist of the method: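 Loss of TR-FRET binding signal relative to DMSO was measured 1 h after chemical addition to extracted receptor protein. Chemicals were first tested in duplicate at 25 uM, and actives were followed up in concentration series.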

For assay [6], the target named is human Thyroid Receptor Alpha (TRa), THRA (gene 7067) (UniProt P10827). The assay is described as follows: NVS_NR_hTRa_Antagonist: NovaScreen (NVS) Nuclear Receptor Binding Assay for human Thyroid Receptor Alpha Antagonism (TRa) (AID 2283362).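 Note: activity is loss of signal relative to DMSO baseline.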 An outline of the steps: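 Actives from a duplicate 25 uM single-point screen were retested in concentration series. The cell-free antagonist-format binding assay was read by AlphaLISA chemiluminescence at 1 h, scored as signal loss relative to DMSO.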
Sequence of human Thyroid Receptor Alpha (TRa), THRA (gene 7067) (P10827 whole entry, looked up): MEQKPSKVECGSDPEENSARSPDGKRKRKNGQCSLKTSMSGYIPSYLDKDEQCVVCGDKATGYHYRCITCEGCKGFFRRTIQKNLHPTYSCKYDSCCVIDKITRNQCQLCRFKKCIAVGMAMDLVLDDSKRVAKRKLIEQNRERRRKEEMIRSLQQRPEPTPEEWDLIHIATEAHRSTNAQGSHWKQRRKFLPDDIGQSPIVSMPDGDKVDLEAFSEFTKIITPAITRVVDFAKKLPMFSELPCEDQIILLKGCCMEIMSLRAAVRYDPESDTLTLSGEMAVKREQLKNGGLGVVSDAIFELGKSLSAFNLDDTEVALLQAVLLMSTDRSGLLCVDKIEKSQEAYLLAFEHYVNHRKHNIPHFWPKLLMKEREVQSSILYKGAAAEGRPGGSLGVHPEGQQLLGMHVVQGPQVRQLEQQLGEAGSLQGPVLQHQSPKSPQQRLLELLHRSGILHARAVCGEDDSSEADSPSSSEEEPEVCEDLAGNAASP

Another assay deals with PGR (gene 5241) (UniProt P06401). Put plainly: NVS_NR_hPR: NovaScreen (NVS) Nuclear Receptor Binding Assay for human Progestron Receptor (PR) (AID 2283360).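 Note: active means loss of bound radioligand signal versus DMSO baseline.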 The gist of the method:
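Radioligand competition binding on receptor extracted from T47D cells, read by scintillation counting 18 h after dosing. Loss of signal versus DMSO; primary screen in duplicate at 25 uM, actives followed in concentration series.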

Assay [7] has as its target rat Serotonin Transporter (SERT), Slc6a4 (gene 25553) (UniProt P31652). The assay is described as follows: NVS_TR_rSERT: NovaScreen (NVS) Transporter Assay for rat Serotonin Transporter (SERT) (AID 2283375). An outline of the steps: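 Radioligand binding with competitive displacement on rat forebrain membrane preparations, counted by filtration and scintillation after 1 h. Primary single-point duplicates at 25 uM; active chemicals followed up in concentration-response. DMSO served as baseline.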

Assay [8] concerns the target guinea pig Sigma Receptor, Non-selective Binding, SIGMAR1 (gene 100135589) (UniProt Q60492). The assay is described as follows: NVS_OR_gSIGMA_NonSelective: NovaScreen (NVS) Nuclear Receptor Binding Assay for guinea pig Sigma Receptor, Non-selective Binding (AID 2283367). An outline of the steps: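 Guinea pig brain membrane sigma sites were labelled with a radioligand, and bound radioactivity was counted after filtration 1 h post-dose. Compounds were screened at 25 uM in duplicate, then retested as concentration series when active.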

Assay [9] addresses human Adenosine Transporter (Adot), SLC29A1 (gene 2030) (UniProt Q99808). Put plainly: NVS_TR_hAdoT: NovaScreen (NVS) Transporter Assay for human Adenosine Transporter (Adot) (AID 2283368). The gist of the method: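 Binding displacement on U937 extracted protein, read 1 h post-dose by filtration and scintillation counting. Primary duplicate test at 25 uM, then singleton concentration series with 50 uM top; DMSO baseline.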

For assay [10], the system named is guinea pig Dopamine Transporter (DAT), gene 100714898. The assay is described as follows: NVS_TR_gDAT: NovaScreen (NVS) Transporter Assay for guinea pig Dopamine Transporter (DAT) (AID 2283369).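 Note: active compounds lower bound radioligand signal relative to DMSO.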 The gist of the method: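 Radioligand displacement on membranes from guinea pig striatum, 2 h exposure, bound label counted by filtration and scintillation. Tested at 25 uM in duplicate, then actives in concentration series to 50 uM; DMSO as negative control.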

Assay [11] deals with rat Norepinephrine Transporter (NET), gene 83511. The assay is described as follows: NVS_TR_rNET: NovaScreen (NVS) Transporter Assay for rat Norepinephrine Transporter (NET) (AID 2283373). An outline of the steps: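 Competitive radioligand displacement at the rat NET using forebrain membrane preparations, 1 h incubation, filter-based scintillation readout. Primary testing in duplicate at a single 25 uM concentration; confirmed actives retested across concentrations.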

Assay [12] addresses Glucocorticoid receptor (Homo sapiens) (UniProt P04150). The assay is described as follows: NVS_NR_hGR: NovaScreen (NVS) Nuclear Receptor Binding Assay for human Glucocorticoid Receptor (GR) (AID 2283363).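 Note: activity is loss of specific radioligand binding signal relative to DMSO.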 The gist of the method: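 Compounds first tested in duplicate at 25 uM, actives followed up in concentration series. Binding to extracted GR protein measured as competitive radioligand displacement, filter scintillation read 16 h post-dosing, normalised to DMSO.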

Assay [13] has as its target Retinoic acid receptor alpha (Homo sapiens) (UniProt P10276). The assay is described as follows: NVS_NR_hRARa_Agonist: NovaScreen (NVS) Nuclear Receptor Binding Assay for human Retinoic Acid Alpha Receptor Agonism (RAR) (AID 2283361). The gist of the method:
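Agonist-mode TR-FRET binding format using extracted protein, measured at 2 h post-dosing. Initial duplicate single-point screen at 25 uM preceded concentration series for actives; activity was normalized to DMSO baseline.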

For assay [14] the target is unchanged. The assay is described as follows: NVS_NR_hRAR_Antagonist: NovaScreen (NVS) Nuclear Receptor Binding Assay for human Retinoic Acid Alpha Receptor Antagonism (RAR) (AID 2283358). An outline of the steps:
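RARalpha antagonism was read by TR-FRET as loss of binding signal versus DMSO, 2 h after chemical addition, in a biochemical format. Single-concentration duplicates (25 uM) were run first, and actives were retested in concentration series.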

Sequence of human Peroxisome Proliferator-activated Receptor alpha (PPARa), PPARA (gene 5465) (Q07869 whole entry, looked up): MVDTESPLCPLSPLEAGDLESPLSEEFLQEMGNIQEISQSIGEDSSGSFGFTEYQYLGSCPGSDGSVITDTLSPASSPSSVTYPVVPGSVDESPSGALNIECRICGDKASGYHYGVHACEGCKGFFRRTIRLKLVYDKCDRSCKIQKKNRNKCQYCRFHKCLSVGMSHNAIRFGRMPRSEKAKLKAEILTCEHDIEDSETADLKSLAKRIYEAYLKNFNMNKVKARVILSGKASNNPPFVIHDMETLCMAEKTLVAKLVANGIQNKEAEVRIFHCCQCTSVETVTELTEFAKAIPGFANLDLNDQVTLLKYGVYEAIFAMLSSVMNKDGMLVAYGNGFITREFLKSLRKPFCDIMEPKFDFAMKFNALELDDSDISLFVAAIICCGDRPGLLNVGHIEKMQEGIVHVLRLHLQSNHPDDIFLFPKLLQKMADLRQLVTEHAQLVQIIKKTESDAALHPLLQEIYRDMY
Sequence of guinea pig Sigma Receptor, Non-selective Binding, SIGMAR1 (gene 100135589) (Q60492 whole entry, looked up): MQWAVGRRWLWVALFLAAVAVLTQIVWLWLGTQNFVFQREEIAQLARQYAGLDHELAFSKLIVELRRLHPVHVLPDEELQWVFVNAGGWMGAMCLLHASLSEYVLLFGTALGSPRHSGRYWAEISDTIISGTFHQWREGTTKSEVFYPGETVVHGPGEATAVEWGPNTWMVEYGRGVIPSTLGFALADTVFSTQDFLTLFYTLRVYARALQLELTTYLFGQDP
Sequence of Peroxisome proliferator-activated receptor gamma (Homo sapiens) (P37231 whole entry, looked up): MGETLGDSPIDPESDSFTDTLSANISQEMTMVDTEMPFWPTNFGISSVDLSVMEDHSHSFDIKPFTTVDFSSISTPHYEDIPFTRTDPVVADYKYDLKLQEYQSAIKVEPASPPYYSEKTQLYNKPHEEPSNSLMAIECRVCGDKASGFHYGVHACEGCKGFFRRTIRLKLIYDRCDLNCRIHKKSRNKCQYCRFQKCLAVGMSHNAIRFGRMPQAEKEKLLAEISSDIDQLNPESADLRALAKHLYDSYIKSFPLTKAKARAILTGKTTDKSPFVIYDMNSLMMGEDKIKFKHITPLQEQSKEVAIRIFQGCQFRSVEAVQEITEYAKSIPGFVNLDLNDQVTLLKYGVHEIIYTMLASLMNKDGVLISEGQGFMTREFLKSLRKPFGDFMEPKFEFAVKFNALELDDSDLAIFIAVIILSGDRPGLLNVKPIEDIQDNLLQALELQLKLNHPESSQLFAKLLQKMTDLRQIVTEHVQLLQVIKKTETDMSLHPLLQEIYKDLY
Sequence of Estrogen receptor beta (Homo sapiens) (Q92731 whole entry, looked up, the tested form may be a part): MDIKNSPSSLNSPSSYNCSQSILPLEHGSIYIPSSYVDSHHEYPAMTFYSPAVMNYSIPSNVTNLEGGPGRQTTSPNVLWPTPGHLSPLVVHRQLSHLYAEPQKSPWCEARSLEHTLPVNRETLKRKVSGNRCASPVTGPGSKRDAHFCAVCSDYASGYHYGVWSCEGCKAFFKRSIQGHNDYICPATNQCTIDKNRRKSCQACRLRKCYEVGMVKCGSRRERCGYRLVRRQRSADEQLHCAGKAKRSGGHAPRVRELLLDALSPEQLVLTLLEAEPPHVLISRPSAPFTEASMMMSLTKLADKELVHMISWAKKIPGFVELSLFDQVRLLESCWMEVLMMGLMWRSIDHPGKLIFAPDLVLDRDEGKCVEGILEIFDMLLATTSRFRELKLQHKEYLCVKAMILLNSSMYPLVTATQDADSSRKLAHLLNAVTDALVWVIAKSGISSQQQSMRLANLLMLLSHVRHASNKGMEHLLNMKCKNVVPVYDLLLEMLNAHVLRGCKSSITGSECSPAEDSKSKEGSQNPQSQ
Sequence of PGR (gene 5241) (P06401 whole entry, looked up): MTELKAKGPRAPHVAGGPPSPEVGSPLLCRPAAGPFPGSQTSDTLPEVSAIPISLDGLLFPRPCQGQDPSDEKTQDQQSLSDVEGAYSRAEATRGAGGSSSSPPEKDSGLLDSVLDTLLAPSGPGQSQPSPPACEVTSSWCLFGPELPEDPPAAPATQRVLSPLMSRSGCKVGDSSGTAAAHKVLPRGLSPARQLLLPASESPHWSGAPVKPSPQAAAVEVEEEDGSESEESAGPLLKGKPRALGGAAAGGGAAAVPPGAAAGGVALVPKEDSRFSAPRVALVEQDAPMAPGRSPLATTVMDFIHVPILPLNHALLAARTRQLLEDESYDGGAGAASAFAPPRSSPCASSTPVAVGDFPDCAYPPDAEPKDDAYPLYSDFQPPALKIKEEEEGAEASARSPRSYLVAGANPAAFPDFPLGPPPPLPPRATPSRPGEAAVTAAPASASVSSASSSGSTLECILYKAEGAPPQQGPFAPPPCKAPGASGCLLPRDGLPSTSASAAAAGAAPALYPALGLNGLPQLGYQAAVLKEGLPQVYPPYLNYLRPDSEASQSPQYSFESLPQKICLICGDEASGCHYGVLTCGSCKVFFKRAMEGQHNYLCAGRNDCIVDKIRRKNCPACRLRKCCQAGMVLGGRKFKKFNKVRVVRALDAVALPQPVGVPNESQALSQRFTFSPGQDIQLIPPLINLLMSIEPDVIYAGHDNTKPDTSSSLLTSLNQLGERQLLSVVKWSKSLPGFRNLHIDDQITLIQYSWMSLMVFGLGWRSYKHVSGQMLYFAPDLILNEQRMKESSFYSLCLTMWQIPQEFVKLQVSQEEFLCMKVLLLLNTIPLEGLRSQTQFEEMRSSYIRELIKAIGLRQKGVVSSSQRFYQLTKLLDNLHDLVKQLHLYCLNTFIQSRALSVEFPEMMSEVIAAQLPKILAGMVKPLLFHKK
Sequence of Retinoic acid receptor alpha (Homo sapiens) (P10276 whole entry, looked up): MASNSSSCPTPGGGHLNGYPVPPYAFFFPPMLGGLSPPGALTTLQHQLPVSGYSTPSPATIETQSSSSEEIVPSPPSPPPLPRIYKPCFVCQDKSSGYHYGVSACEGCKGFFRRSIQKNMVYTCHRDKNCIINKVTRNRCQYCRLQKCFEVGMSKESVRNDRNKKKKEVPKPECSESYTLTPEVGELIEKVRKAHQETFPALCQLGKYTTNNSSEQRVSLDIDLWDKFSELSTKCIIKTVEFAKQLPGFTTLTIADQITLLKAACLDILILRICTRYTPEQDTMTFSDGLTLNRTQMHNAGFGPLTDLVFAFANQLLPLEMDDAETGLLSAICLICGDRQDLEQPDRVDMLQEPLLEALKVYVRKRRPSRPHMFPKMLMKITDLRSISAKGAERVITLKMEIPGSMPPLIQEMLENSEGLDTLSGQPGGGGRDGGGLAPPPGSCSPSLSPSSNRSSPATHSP
Sequence of Nuclear receptor subfamily 1 group I member 2 (Homo sapiens) (O75469 whole entry, looked up): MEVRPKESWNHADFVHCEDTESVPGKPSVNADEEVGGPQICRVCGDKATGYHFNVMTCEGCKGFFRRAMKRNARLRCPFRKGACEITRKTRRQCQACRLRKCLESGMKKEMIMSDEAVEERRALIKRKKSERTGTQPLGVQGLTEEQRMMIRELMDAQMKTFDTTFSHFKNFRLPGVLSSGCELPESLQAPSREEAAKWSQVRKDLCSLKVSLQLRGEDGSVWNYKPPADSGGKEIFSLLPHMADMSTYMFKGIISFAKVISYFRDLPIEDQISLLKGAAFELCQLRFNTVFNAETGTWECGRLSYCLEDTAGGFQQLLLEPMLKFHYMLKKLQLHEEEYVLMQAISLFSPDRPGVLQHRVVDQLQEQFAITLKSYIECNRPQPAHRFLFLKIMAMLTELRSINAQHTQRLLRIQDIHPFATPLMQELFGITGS

With `OCC(CO)(CO)CO`, the call in [1] and in assay [2] was inactive.
With `Cc1cccc(O)c1C`, the result in assay [1], in assay [3] and in assay [4] was inactive.
`CCOC(N)=O`: the compound was classed as inactive in assay [4].
As for `NC(=O)NN=Cc1ccc([N+](=O)[O-])o1`, in assay [3], the compound was called inactive.
For `CCCCCCCCCCCCCCO`, the result in [1] and in [5] was inactive.
With `Nc1ccn([C@@H]2O[C@H](CO)[C@@H](O)[C@@H]2O)c(=O)n1`, the compound was called inactive in [4].
`CC(C)CCCCCCOC(=O)C1CCCCC1C(=O)OCCCCCCC(C)C` (configuration not stated): the outcome in [6] and in assay [4] was inactive.
In the case of `OC[C@H]1O[C@@H]2O[C@H]3[C@H](O)[C@@H](O)[C@@H](O[C@H]4[C@H](O)[C@@H](O)[C@@H](O[C@H]5[C@H](O)[C@@H](O)[C@@H](O[C@H]6[C@H](O)[C@@H](O)[C@@H](O[C@H]7[C@H](O)[C@@H](O)[C@@H](O[C@H]1[C@H](O)[C@H]2O)O[C@@H]7CO)O[C@@H]6CO)O[C@@H]5CO)O[C@@H]4CO)O[C@@H]3CO`, the compound was called inactive in [1] and in assay [6]. Moreover, the AC50 in assay [4] is 10.3 µM (active).
In the case of `O=S(=O)(O)c1ccc(N=Nc2c(O)ccc3cc(S(=O)(=O)O)ccc23)cc1`, the call (with PGR (gene 5241); in [7]) was inactive.
Take `Cc1nccn1-c1ccc(Sc2cccc(C3(C(N)=O)CCOCC3)c2)cc1`: the AC50 in assay [1] is 32.3 µM (active); with PGR (gene 5241), 6.18 µM (active); in assay [8], 19.7 µM (active); in [10] it was 0.0243 µM (active). The call in assay [5], in assay [9] and in assay [3] was inactive.
Consider `O=c1[nH]cnc2c1ncn2[C@H]1CC[C@@H](CO)O1`, for which the result in assay [11] was inactive.
On to `C[C@]12C=CC(=O)C=C1CC[C@H]1[C@@H]3C[C@@H](O)[C@](O)(C(=O)CO)[C@@]3(C)C[C@H](O)[C@@]12F`, for which the compound was classed as inactive (with PGR (gene 5241); in assay [2]; in assay [4]). In addition, the AC50 in [12] was 0.0746 µM (active).
`CCc1ccc(O)c(C(C)(C)C)c1`: in assay [1], the AC50 was 11.9 µM (active). Besides, the result (in assay [5]; with PGR (gene 5241); in assay [4]) was inactive.
As to `CCCCCCCCN(C)C`, the compound was called inactive in [13]. Also, the values for the AC50 in assay [8] and in [7] were 1.88 µM (active) and 12.5 µM (active), respectively.
Turning to `OC[C@H]1O[C@@](CO)(O[C@H]2O[C@H](CO)[C@@H](O)[C@H](O)[C@H]2O)[C@@H](O)[C@@H]1O`, the compound was called inactive (in [1]; with PGR (gene 5241)).
Take `CC(C)C(=O)Nc1ccc([N+](=O)[O-])c(C(F)(F)F)c1`: the result in assay [1], in assay [5], in assay [6], in assay [8] and in assay [4] was inactive.
As to `CCCC(CCC)C(=O)O`, in assay [4], the result was inactive.
Take `NC(=O)N1c2ccccc2C=Cc2ccccc21`: the call (in assay [1]; in assay [14]; in the assay with PGR (gene 5241); in assay [4]) was inactive.
With `CCOc1ccc2[nH]cc(C(=O)NCc3ccccc3)c(=O)c2n1`, the compound was classed as inactive in assay [1] and in assay [3].
On to `CCCCN1C(=O)[C@@H]([C@H](O)C2CCCCC2)NC(=O)C12CCN(Cc1ccc(Oc3ccc(C(=O)O)cc3)cc1)CC2`, for which the outcome in assay [5] was inactive.
Take `COS(C)(=O)=O`: the compound was classed as inactive in assay [4].

The AC50 is the midpoint of the concentration-response curve, whichever way the signal moves.

For the origin of these results see PubChem BioAssay (EPA / NIEHS).
